Compound activity deposited in PubChem BioAssay by National Center for Advancing Translational Sciences (NCATS).
HCMV inh – qHTS Assay for inhibitors of the human cytomegalovirus (HCMV); AID 1259415, 2018; activity change, negative = inhibition, % at 57.5 µM; HFF cells, HCMV-luciferase reporter, 72 h; stronger effect = lower value; 410,000 compounds, 4.5% hits; in the data active = activity change below about -60%; inconclusive = no clear call, values can overlap the other calls; inactive = above about -39%
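Luciferase read-out from HCMV-luciferase-infected HFFs (MOI 1 PFU/cell) 72 h post infection at 37C; compounds added after 16 h cell attachment; activity normalized between buffer-only basal and Salinomycin (10uM) inhibitor controls.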
Pf growth 96h – Primary qHTS for delayed death inhibitors of the malarial parasite plastid, 96 hour incubation. P. falciparum luciferase reporter growth, 96 h. 320,000 compounds, 6.9% hits. Potency, µM (top dose mostly 28.7 µM), for the others: top-dose activity change, negative = inhibition, hits mostly inhibitors; also: potency is read from the fitted curve at half-maximal effect
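Compounds incubated with erythrocytes infected by luciferase-expressing P. falciparum (2% hematocrit, 0.05% parasitemia final) for 96 hours, 37 C in 5% CO2. Growth inhibition scored as decreased luciferase luminescence.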
HCV inhibitor – qHTS Assay for Inhibitors of Hepatitis C Virus (HCV); 340,000 compounds, 3.4% hits; Huh7.5.1 HCVcc-Cre infection, luciferase reporter, 44 h; Potency, µM (titrated, usually from 41.8 µM), for inactives: at the top dose activity change, negative = inhibition, actives largely listed as inhibitors; also: potency is read from the fitted curve at half-maximal effect
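Cells (1,000/well) were plated 4 h before compound, then infected with HCVcc-Cre virus (~0.5 moi). After 44 h further culture, infection was read as luciferase luminescence following a 15 min substrate incubation at room temperature.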
Marburg entry inh – qHTS for inhibitors of binding or entry into cells for Marburg Virus. Marburg virus pseudotyped entry inhibition, cell reporter. Potency, µM (titrated, usually from 37.8 µM), inactives show top-dose activity change, negative = inhibition, usual class: inhibitors. 300,000 compounds, 1.8% hits. AID 540276, 2011; calls by dose curve; tested in HEK293 cells; also: potency is read from the fitted curve at half-maximal effect
LASV entry inh – qHTS for Inhibitors of binding or entry into cells for Lassa Virus; 300,000 compounds, 1.2% hits; Lassa virus pseudotype entry inhibition, cell reporter; Potency, µM (titrated, usually from 37.9 µM), inactives show at the top dose activity change, negative = inhibition, actives largely listed as inhibitors; AID 540256, 2011; calls by dose curve; tested in HEK293 cells; also: potency is read from the fitted curve at half-maximal effect; nearly all actives have a fitted effect of over 50% in size
Pf growth 48h – Primary qHTS for delayed death inhibitors of the malarial parasite plastid, 48 hour incubation. P. falciparum luciferase growth in erythrocytes, 48 h. Potency, µM (top dose mostly 28.7 µM), for inactives: top-dose activity change, negative = inhibition, actives largely listed as inhibitors. 310,000 compounds, 5.9% hits. AID 504832, 2011; also: potency is read from the fitted curve at half-maximal effect
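Cell-based growth assay: transgenic P. falciparum expressing firefly luciferase, cultured in red cells within RPMI 1640 containing 0.5% w/v Albumax, 24 mM bicarbonate and gentamycin. A drop in luciferase activity indicates inhibition.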
Active calls of the source: *; ? = inconclusive; nt = not tested or not shown; [ ] = another dose, or the depositor's remark. Rows were chosen to be rich in hits. Some 14% of all compounds tested hit in one or more screens of this group. Unless noted, calls follow the shape of the dose curve; as a rule, active = well fitted inhibition curve with a large enough effect; inconclusive = small, poorly fitted or top-dose-only effect, or another doubt; inactive = no such curve, though single readings can be large or run the other way. % is scaled to controls: 0 for no effect and ±100 for the full control effect.

SMILES	HCMV inh	Pf growth 96h	HCV inhibitor	Marburg entry inh	LASV entry inh	Pf growth 48h
CCOc1ccc(-c2cc(NC(=O)c3ccccc3)c(C(=O)OC)s2)cc1	2.0	nt	nt	0.9%[46.1 µM]	?	nt
COC(=O)c1cccc(C23CC4(C2)[C@H](CN(Cc2ccc(C(F)(F)F)cc2)[C@@H]4c2ccccc2)C3c2ccc(Cl)nc2)c1 (some centres undefined)	-35.0	?	21.5%	nt	nt	?
Cc1ccc(-n2c(-c3ccccc3)c[nH]c2=S)cc1	-74.0*	13.6%	?	-1.6%[46.1 µM]	?	3.3%
COc1ccc(S(=O)(=O)N2CCC(C(=O)NCCc3ccc(OC)c(OC)c3)CC2)cc1	-5.1	nt	nt	nt	nt	nt
COc1ccnc(CS(=O)c2nc3cc(C(O)(F)F)ccc3[nH]2)c1OC (centres undefined)	-25.8	14.9%	-0.1%	-0.4%	11.3%	6.9%
Cc1c(N(C)C(=O)C2CCCN2S(=O)(=O)c2ccccc2)c(=O)n(-c2ccccc2)n1C (centres undefined)	-10.3	2.33µM*	13.5%	-0.4%	16.8%	1.3%
CCOc1ccc(S(=O)(=O)N2CCN(C(=S)NCc3ccco3)CC2)cc1	-32.6	2.33µM*	6.4%	-16.6%	-13.9%	2.94µM*
CCOC(=O)Cn1nnnc1C(CC)N(Cc1cccs1)Cc1cc2cc(C)ccc2[nH]c1=O (centres undefined)	-4.8	37.2%	-7.3%	15.8µM*	?	nt
CC(C)(C)C1CCc2nc(NC(=O)c3ccc([N+](=O)[O-])cc3)sc2C1 (centres undefined)	-73.7*	nt	nt	2.2%[46.1 µM]	8.9%[46.1 µM]	nt
CCOc1cccc(C(=O)NC(=S)Nc2ccc(Cl)cc2C(=O)O)c1	-60.2*	8.0%	24.3%	-16.9%[14.2 µM]	-14.3%	36.9%
CCOCCCNC(=O)c1cc(Sc2cccc(Cl)c2)nc2ccccc12	?	nt	nt	nt	-16.2%[46.1 µM]	nt
Cc1ccc(C(=O)N/N=C/c2cccnc2)cc1Cl	-31.3	nt	nt	nt	nt	nt
Cc1noc(C)c1S(=O)(=O)N(C)C[C@H]1Oc2c(NC(=O)Nc3ccc(C(F)(F)F)cc3)cccc2C(=O)N([C@H](C)CO)C[C@@H]1C	-26.3	nt	-10.3%	nt	nt	nt
Cc1c(C(=S)NC(=O)C2CC2)c(=O)n(-c2ccccc2)n1C	-20.8	14.7µM*	-8.5%	nt	nt	-29.9%
